# Measured values published in the supplement of paper PMC6897291.
# Counter-ions that a name gives are not always drawn.
# Assays:
# [1] = tested on: RIVA; assay: growth inhibition by drug plus 177Lu-lilotomab satetraxetan (1 - RLU/untreated control) (fraction); higher = stronger inhibition; details: 177Lu-lilotomab satetraxetan 0.5 ug/ml
# Method in brief: (§1)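 Compound doses on the pre-printed Selleck Cambridge Cancer Compound library plates were 10/100 nM for RIVA cells and 10/1,000 nM for U-2932 cells, seeded at 3,000 cells/well. Before seeding, cells were washed after 18 h with or without a radiolabelled anti-CD37 antibody conjugate (~600 MBq/mg; 0.5 µg/ml RIVA, 1 µg/ml U-2932). Growth inhibition was derived from RealTime-Glo luminescence relative to untreated no-drug control wells. Readings were taken daily starting on day 3, each after 1 h at 37°C, and each well's RLU was divided by the mean of 48 such wells per plate and subtracted from 1.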
# [2] = tested on: U-2932; assay: growth inhibition by drug alone (1 - RLU/untreated control) (fraction); higher = stronger inhibition; details: 177Lu-lilotomab satetraxetan 0 ug/ml
# Method in brief: as §1
# [3] = tested on: RIVA; assay: as above; details: 177Lu-lilotomab satetraxetan 0 ug/ml
# Method in brief: as §1
# [4] = tested on: U-2932; assay: growth inhibition by drug plus 177Lu-lilotomab satetraxetan (1 - RLU/untreated control) (fraction); higher = stronger inhibition; details: 177Lu-lilotomab satetraxetan 1 ug/ml
# Method in brief: as §1
Compound,"growth inhibition by drug plus 177Lu-lilotomab satetraxetan ([1]; 100 nM, time (day): 5)","growth inhibition by drug plus 177Lu-lilotomab satetraxetan ([1]; 100 nM, time (day): 6)","growth inhibition by drug alone ([2]; 10 nM, time (day): 3)","growth inhibition by drug alone ([2]; 10 nM, time (day): 4)","growth inhibition by drug alone ([2]; 10 nM, time (day): 5)","growth inhibition by drug alone ([2]; 10 nM, time (day): 6)","growth inhibition by drug alone ([2]; 1000 nM, time (day): 3)","growth inhibition by drug alone ([2]; 1000 nM, time (day): 4)","growth inhibition by drug alone ([2]; 1000 nM, time (day): 5)","growth inhibition by drug alone ([2]; 1000 nM, time (day): 6)","growth inhibition by drug alone ([3]; 10 nM, time (day): 3)","growth inhibition by drug alone ([3]; 10 nM, time (day): 4)","growth inhibition by drug alone ([3]; 10 nM, time (day): 5)","growth inhibition by drug alone ([3]; 10 nM, time (day): 6)","growth inhibition by drug alone ([3]; 100 nM, time (day): 3)","growth inhibition by drug alone ([3]; 100 nM, time (day): 4)","growth inhibition by drug alone ([3]; 100 nM, time (day): 5)","growth inhibition by drug alone ([3]; 100 nM, time (day): 6)","growth inhibition by drug plus 177Lu-lilotomab satetraxetan ([4]; 10 nM, time (day): 3)","growth inhibition by drug plus 177Lu-lilotomab satetraxetan ([4]; 10 nM, time (day): 4)","growth inhibition by drug plus 177Lu-lilotomab satetraxetan ([4]; 10 nM, time (day): 5)","growth inhibition by drug plus 177Lu-lilotomab satetraxetan ([4]; 10 nM, time (day): 6)","growth inhibition by drug plus 177Lu-lilotomab satetraxetan ([4]; 1000 nM, time (day): 3)","growth inhibition by drug plus 177Lu-lilotomab satetraxetan ([4]; 1000 nM, time (day): 4)","growth inhibition by drug plus 177Lu-lilotomab satetraxetan ([4]; 1000 nM, time (day): 5)","growth inhibition by drug plus 177Lu-lilotomab satetraxetan ([4]; 1000 nM, time (day): 6)","growth inhibition by drug plus 177Lu-lilotomab satetraxetan ([1]; 10 nM, time (day): 3)","growth inhibition by drug plus 177Lu-lilotomab satetraxetan ([1]; 10 nM, time (day): 4)","growth inhibition by drug plus 177Lu-lilotomab satetraxetan ([1]; 10 nM, time (day): 5)","growth inhibition by drug plus 177Lu-lilotomab satetraxetan ([1]; 10 nM, time (day): 6)","growth inhibition by drug plus 177Lu-lilotomab satetraxetan ([1]; 100 nM, time (day): 3)","growth inhibition by drug plus 177Lu-lilotomab satetraxetan ([1]; 100 nM, time (day): 4)"
N#Cc1ccc(COC[C@H]2O[C@@H](n3c(NCc4ccc(Cl)c(Cl)c4)nc4c(N)ncnc43)[C@H](O)[C@@H]2O)cc1,0.557,0.551,,,,,,,,,,,,,,,,,,,,,,,,,,,,,,
COc1cc2ncnc(Nc3ccc(F)c(Cl)c3)c2cc1NC(=O)/C=C/CN1CCCCC1,0.387,0.392,-0.101,-0.0931,-0.078,0.0128,-0.222,-0.156,-0.164,-0.0283,-0.299,-0.339,-0.376,-0.409,-0.261,-0.3,-0.331,-0.346,-0.0733,-0.0275,0.0218,0.0574,-0.26,-0.16,-0.0838,0.0995,0.446,0.525,0.55,0.538,0.262,0.366
CC1(CN2CCC(n3c(=O)[nH]c4ccccc43)CC2)OCc2ccccc2-n2cccc21 (stereo not drawn),0.6,0.609,-0.00689,-0.027,-0.0586,-0.0906,-0.241,-0.0399,-0.126,-0.115,-0.0853,-0.102,-0.143,-0.225,-0.307,-0.303,-0.319,-0.374,-0.0386,0.0346,0.0781,0.0987,-0.0292,0.0476,0.0675,0.175,0.576,0.59,0.612,0.612,0.521,0.568
CC(C)(C)c1cc(NC(=O)Nc2ccc(-c3cn4c(n3)sc3cc(OCCN5CCOCC5)ccc34)cc2)no1 [Quizartinib (AC220)],0.377,0.391,0.0329,-0.0112,-0.0203,0.0321,-0.0933,-0.0955,-0.0983,0.0473,-0.0494,-0.0577,-0.051,-0.0533,-0.339,-0.307,-0.369,-0.46,0.0106,0.0631,0.109,0.208,-0.105,-0.0657,-0.0306,0.182,0.463,0.533,0.557,0.567,0.27,0.368
CCC(C)n1ncn(-c2ccc(N3CCN(c4ccc(OCC5COC(Cn6cncn6)(c6ccc(Cl)cc6Cl)O5)cc4)CC3)cc2)c1=O (stereo not drawn) [Itraconazole (Sporanox)],0.541,0.559,0.0829,0.0704,0.0582,-0.11,0.0952,0.087,0.0678,-0.00563,-0.0197,0.0654,-0.0473,-0.325,-0.037,0.0162,0.00541,-0.0886,0.0224,0.0823,0.142,0.126,0.102,0.147,0.188,0.311,0.61,0.642,0.66,0.668,0.407,0.522
O=C(O)CC[C@H]1CC[C@@](c2cc(F)ccc2F)(S(=O)(=O)c2ccc(Cl)cc2)CC1,0.543,0.556,0.105,0.0715,-0.0926,-0.0883,0.0344,0.041,-0.0603,-0.0323,0.072,0.0162,-0.0366,-0.42,-0.186,-0.2,-0.179,-0.202,0.00844,0.0724,0.123,0.147,0.000893,0.0697,0.0856,0.142,0.613,0.631,0.645,0.643,0.453,0.522
CC(C)(C)c1[nH]cnc1/C=c1\[nH]c(=O)/c(=C/c2ccccc2)[nH]c1=O [NPI-2358 (Plinabulin)],0.972,0.976,0.142,0.0848,0.0507,-0.0221,0.964,0.971,0.974,0.98,0.00478,-0.0503,-0.112,-0.272,0.941,0.953,0.959,0.963,0.0693,0.123,0.165,0.213,0.968,0.975,0.98,0.984,0.505,0.546,0.548,0.574,0.955,0.967
COc1ccc(CNC(=O)Nc2ncc([N+](=O)[O-])s2)cc1,0.489,0.47,-0.00788,-0.00166,0.0195,0.136,0.0779,0.0745,0.0965,0.0679,-0.12,-0.122,-0.158,-0.156,0.108,0.0378,-0.00577,-0.0255,-0.0555,-0.0169,0.0364,0.187,0.116,0.138,0.159,0.289,0.496,0.573,0.599,0.609,0.44,0.479
C=CCc1cccc(/C=N/NC(=O)CN2CCN(Cc3ccccc3)CC2)c1O,0.488,0.509,0.126,0.104,0.0863,0.00412,0.161,0.136,0.0263,-0.0573,-0.0454,0.0184,-0.0886,-0.379,-0.195,-0.0942,-0.0824,-0.181,0.0573,0.108,0.173,0.215,0.15,0.163,0.17,0.249,0.608,0.648,0.666,0.668,0.392,0.492
Cc1cnc(NC(=O)Nc2cc(Br)c(C)cc2OC[C@@H]2CNCCO2)cn1,0.235,0.246,0.0563,0.0329,0.0344,0.113,0.227,0.217,0.207,0.233,-0.0313,-0.0243,-0.0759,-0.161,0.0523,0.0207,-0.0517,-0.0919,-0.00545,0.00557,0.0372,0.164,0.245,0.335,0.376,0.486,0.47,0.531,0.56,0.57,0.176,0.216
S=C(NCc1ccc2c(c1)OCO2)N1CCN(c2ncnc3c2oc2ccccc23)CC1 [Amuvatinib (MP-470)],0.661,0.677,0.138,0.0926,-0.0674,-0.0914,0.459,0.471,0.474,0.434,0.0683,0.0587,0.0228,-0.162,0.05,0.0617,0.0713,0.0541,0.0425,0.101,0.162,0.177,0.465,0.477,0.498,0.561,0.627,0.668,0.684,0.68,0.641,0.642
CC(=O)O[C@H]1C(=O)[C@@]2(C)[C@H]([C@H](OC(=O)c3ccccc3)[C@]3(O)C[C@H](OC(=O)[C@H](O)[C@@H](NC(=O)c4ccccc4)c4ccccc4)C(C)=C1C3(C)C)[C@]1(OC(C)=O)CO[C@@H]1C[C@@H]2O [Paclitaxel (Taxol)],0.984,0.986,0.806,0.808,0.794,0.778,0.955,0.969,0.977,0.983,0.943,0.957,0.965,0.967,0.949,0.962,0.969,0.972,0.818,0.846,0.866,0.883,0.955,0.97,0.979,0.986,0.961,0.977,0.983,0.986,0.968,0.979
CC1(C)CNc2cc(NC(=O)c3cccnc3NCc3ccncc3)ccc21 [Motesanib Diphosphate],0.536,0.512,0.0212,-0.0392,-0.0873,-0.298,-0.0958,-0.0733,-0.118,-0.248,-0.0638,-0.211,-0.283,-0.584,-0.22,-0.341,-0.349,-0.452,-0.0309,-0.0326,-0.0402,0.00139,-0.132,-0.033,-0.00123,0.0914,0.361,0.516,0.536,0.546,0.45,0.537
CN1CC[C@H](c2c(O)cc(O)c3c(=O)cc(-c4ccccc4Cl)oc23)[C@H](O)C1 [Flavopiridol hydrochloride],0.704,0.72,-0.0754,-0.0311,-0.0181,0.00401,0.957,0.967,0.974,0.979,-0.111,-0.116,-0.189,-0.255,0.504,0.533,0.499,0.385,-0.0108,0.0505,0.0958,0.189,0.965,0.972,0.978,0.983,0.521,0.567,0.566,0.567,0.615,0.69
